The values that follow come from PubChem BioAssay AID1852 (Sanford-Burnham Center for Chemical Genomics, 2009).

Hit rate of the full screen: of about 2,500 compounds, about 1,100 (44%) were called active.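 Rule for the calls: active = inhibition above 50% at 4 µM in the single-point screen; inactive = inhibition of 50% or less.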 So high a share suggests a set chosen from earlier hits. This is one part of the list.

This assay is described as follows: TNF-a-driven NF-kB reporter inhibitors, primary screen, selectivity assay for NOD1/NOD2 signaling inhibitor project, cell-based, HEK293T NF-kB-Luc, luminescence (AID 1852). Conditions: TNF-a induced, 14 h, at 4 µM, active compounds read high.
In general, inhibition refers to the drop in the measured response relative to a control, in per cent. In the case of `CCC(=O)NC(c1ccc(C)cc1)c1cc([N+](=O)[O-])c2cccnc2c1O` (centres undefined), the inhibition was 84.6% (active). Take `O=C(Nc1ccc(S(=O)(=O)N2CCOCC2)cc1)c1cc(-c2cc(Cl)ccc2O)n[nH]1`: the inhibition is -2.1% (inactive). The value for `O=[N+]([O-])c1ccc(Oc2ccc(F)cc2)c2ccncc12` was 61.5% (active). For the compound `COc1ccc(C(=O)N/N=C/c2ccc(OC(=O)c3cccc4ccccc34)c([N+](=O)[O-])c2)cc1`, the inhibition was 41.6% (inactive). Regarding `C=CCSc1nsc(NC(=O)Nc2ccc(F)cc2)n1`, the inhibition was 43.4% (inactive).

In the case of `Cc1ccnc(NC(=O)Cc2ccc(-c3ccccc3)cc2)c1`, the inhibition is 48.8% (inactive). With `O=C(CSc1nc2nc(-c3cccs3)cc(C(F)(F)F)c2c(=O)[nH]1)Nc1ccc(F)c(F)c1`, the inhibition was 86% (active). As to `Cc1nc2cc(N3CCN(C)CC3)c(NC(=O)Cc3ccccc3)cc2c(=O)n1Cc1ccccc1`, the inhibition is -21.7% (inactive).

`Cc1ccc(NC(=O)c2cnc(N3CCN(c4ccccn4)CC3)c3ccccc23)c(Br)c1`: the inhibition is 99.8% (active). The value for `O=C(CCC(=O)N1CCOc2ccccc21)NCc1ccccn1` was 18.7% (inactive); that for `CN(C)S(=O)(=O)N1CCC(Oc2cccc(C(=O)NC3CCCCC3)c2)CC1` was 20.4% (inactive).

Take `COc1ccccc1NC(=O)CSc1nc2sc(C)c(C)c2c(=O)n1C`: the inhibition was 26.3% (inactive). As to `Cc1c(C(=O)N2CCN(c3ccc(F)cc3)CC2)sc2ncnc(N3CCN(c4ccccn4)CC3)c12`, the inhibition is 15.6% (inactive). Take `CN(C)S(=O)(=O)Oc1cccc(C(=O)Nc2ccc(Cl)c(Cl)c2)c1`: the inhibition is -28.2% (inactive). The value for `Cc1cccc(N2CCN(C(=O)Cc3cn(C)c4ccccc34)CC2)c1C` was -31.6% (inactive); that for `Cc1cc(C(=O)N/N=C/c2cc(Br)ccc2OC(=O)c2ccccc2)n[nH]1` was 91.1% (active); that for `COc1ccc(C(C(=O)NC2CCCCC2)N(C(=O)CCl)c2ccc(OC)cc2)cc1` (centres undefined) was 40.2% (inactive). Turning to `C=CC[n+]1c(/C=C2\C=Cc3cc(C)ccc3N2CC)ccc2ccccc21`, the inhibition is 74.1% (active). As to `CC(=O)NC(c1ccccc1)c1cc([N+](=O)[O-])c2cccnc2c1O` (centres undefined), the inhibition was 99.5% (active). For the compound `O=C(N/N=C/c1c(O)ccc2ccccc12)c1ccc(CO)nc1`, the inhibition is 96.6% (active). For the compound `O=C(O)CCC(=O)Nc1cccc(-c2csc(-c3ccccc3)n2)c1`, the inhibition is 41.9% (inactive).

Take `COc1c(C)cc(C(=O)C2CCCN(C(=O)CCc3scnc3C)C2)cc1C` (centres undefined): the inhibition is 27.3% (inactive). Consider `Cc1ccc(NC(=O)c2cc(=O)c3ccccc3o2)cc1S(=O)(=O)N1CCCCC1`, for which the inhibition is 23.9% (inactive). For the compound `Cc1cccc(Nc2nc(N)nc(CCl)n2)c1C`, the inhibition was 18.1% (inactive). `CCN1CCN(Cc2ccc(NC(=O)c3ccc(C)c(/C=C/c4cnc(Nc5cc(N6CCNCC6)nc(C)n5)cn4)c3)cc2C(F)(F)F)CC1`: the inhibition is -16% (inactive).

In the case of `COc1ccc(Nc2nc(NCC3CCCO3)c3ccccc3n2)c(OC)c1` (centres undefined), the inhibition is 31.4% (inactive). For `O=C1CN(C(=O)Cn2ncc(Cl)c(Cl)c2=O)c2ccccc2N1`, the inhibition was 40.3% (inactive). As for `O=C(N/N=C1/C(=O)c2cccc3cccc1c23)c1ccc(Cl)cc1`, the inhibition was 81% (active). Regarding `O=C(Nc1cc(S(=O)(=O)Nc2ccccc2Cl)ccc1O)c1cc2c(s1)CCCC2`, the inhibition is 36.1% (inactive).

Regarding `CCN1C(=O)/C(=C/c2nc3ccccc3c(=O)n2-c2ccc(C)cc2)c2ccccc21`, the inhibition is 23.6% (inactive).

With `Cc1cccc(-c2nc(CSc3nc4c(c(=O)[nH]3)CCC4)c(C)o2)c1`, the inhibition is 37% (inactive). In the case of `COC(CN(C(=O)CCl)C(C(=O)NC1CCCC(C)C1C)c1ccc(C)cc1)OC` (centres undefined), the inhibition is 15.4% (inactive).

In the case of `CCCCNC(=O)c1sc(=S)n2c1[nH]c(=O)c1ccccc12`, the inhibition is 69.9% (active). `Cc1ccc(C)c(N2CCN(C(=O)CCS(=O)(=O)c3ccc4c(c3)NC(=O)C(C)S4)CC2)c1` (centres undefined): the inhibition is 74.4% (active).

Regarding `Cc1ccc2oc(Nc3nc(-c4ccccc4)cc(=O)[nH]3)nc2c1`, the inhibition was 93% (active). For the compound `Cc1ccc(Cn2ccsc2=NC(=O)CCl)cc1`, the inhibition is 46.5% (inactive). The value for `O=c1c(Br)c(Br)cnn1-c1ccccc1` was 90.8% (active). Take `Cc1ccnc(NC(=O)Nc2ccc3c(c2)N(C)C(=O)CS3)c1`: the inhibition was -55.6% (inactive).

Turning to `COc1ccccc1CNS(=O)(=O)c1ccc2c(c1)N(C(C)=O)CC(C)S2` (centres undefined), the inhibition is 35.3% (inactive). Turning to `Cc1ccc(NC(=S)N/N=C/c2ccc([N+](=O)[O-])s2)cc1`, the inhibition is 100% (active).

For `CC(C)CCNC(=O)c1cc(-c2ccncc2)nc2ccc(S(=O)(=O)N3CCOCC3)cc12`, the inhibition was 28.7% (inactive). Take `O=C(Nc1ccc(Cl)cc1)c1cccc(N2C(=O)C3C4CCC(C4)C3C2=O)c1` (centres undefined): the inhibition is 3.3% (inactive). The value for `COc1ccc(OC)c(S(=O)(=O)N2CCN(c3ccccc3OC)CC2)c1` was 5% (inactive). On to `COc1ccc(-c2cc(=O)oc3c(C)c(O)ccc23)cc1`, for which the inhibition is 91.8% (active). For the compound `Cc1ccc(C)c(-n2[nH]c3c4c(ccc3c2=O)C(=O)c2ccccc2C4=O)c1`, the inhibition was 58.4% (active). For the compound `O=C(CSc1nnnn1C1CC2CCC1C2)Nc1ccnc2ccccc12` (centres undefined), the inhibition was 54.8% (active). On to `CC(C)(C)C1CCC2(CC1)C(C#N)=C(SCC(=O)NC1CCCCC1)NC(=O)C2C#N` (centres undefined), for which the inhibition was -10.7% (inactive). Turning to `C=CCSc1nc2ccccc2n1C(=O)/C=C/c1ccc(OC)c(OC)c1`, the inhibition is 89.7% (active). In the case of `COc1ccc(NC(=O)/C(Cl)=C(/Cl)S(=O)Cc2ccccc2Cl)cn1` (centres undefined), the inhibition was 98.2% (active).

Consider `COc1ccc(C(=O)NC2CCCc3c2cnn3-c2ccccc2F)cc1OC` (centres undefined), for which the inhibition was 33.4% (inactive).

Take `Cc1ccccc1-c1cc(C(=O)Nc2sc(C(=O)OC(C)C)c(C)c2C#N)c2ccccc2n1`: the inhibition is 94.3% (active). As to `COc1ccc(C(=O)Nc2sc3c(c2C(=O)NCc2ccco2)CCCC3)cc1OC`, the inhibition was -42.2% (inactive). As for `Cc1nc2c(Br)cc(Br)cc2cc1O`, the inhibition is 8.1% (inactive).

On to `CCOc1ccc(NC(=O)c2ccc(CN3CCc4ccccc4C3)cc2)cc1`, for which the inhibition is 3% (inactive). As for `O=C(Nc1ccc(N2CCN(Cc3ccccc3F)CC2)cc1)c1ccc([N+](=O)[O-])o1`, the inhibition was 20% (inactive).

In the case of `O=c1c2cc(Br)ccc2nc(-c2ccc(Cl)cc2)n1O`, the inhibition was -30% (inactive). Turning to `CCC(C)Cn1c(C)nc2ccccc21` (centres undefined), the inhibition was 28% (inactive). With `COc1cc(SC)ccc1C(=O)Nc1nc2ccccc2[nH]1`, the inhibition was 103% (active). As for `O=C1CSC(c2cccnc2)N1CCc1ccccn1` (centres undefined), the inhibition was 0.7% (inactive). The value for `COc1ccc(NC(=O)CSc2ccc(-c3cccs3)nn2)c(OC)c1` was 72.8% (active).

Turning to `Cc1nn(Cc2ccc(Cl)cc2)c(C)c1NC(=O)c1noc2c1CCc1ccccc1-2`, the inhibition was 105% (active). With `O=C(Nc1nc2ccc([N+](=O)[O-])cc2s1)c1ccc(S(=O)(=O)N2CCCc3ccccc32)cc1`, the inhibition is 68.8% (active).

Consider `Cc1ccccc1NC1=C/C(=N\S(=O)(=O)c2cccs2)c2ccccc2C1=O`, for which the inhibition is 108% (active). In the case of `Nc1nc(N)c2cc(Sc3ccc4ccccc4c3)ccc2n1`, the inhibition was 51.9% (active). The value for `CCCCCCCCCn1ccc(=N)cc1` was 76.4% (active); that for `Cc1ccc(S(=O)(=O)Nc2ccccc2C(=O)Nc2nc(-c3ccc(F)cc3)cs2)cc1` was 79.9% (active). Take `CC(=O)N1CC(C)Sc2ccc(S(=O)(=O)NCCc3ccc(C)cc3)cc21` (centres undefined): the inhibition was 44.7% (inactive). `CCOC(=O)c1ccc(NC(=O)Cn2ncc(Cl)c(Cl)c2=O)cc1`: the inhibition was 60.3% (active). As for `Cc1sc2ncnc(N3CCC(C(=O)N(C)CC(=O)Nc4ccccc4Cl)CC3)c2c1C`, the inhibition was 50.3% (active). With `Cc1ccc(C(=O)N2CCN(c3ccc(NC(=O)c4ccc5c(c4)OCCO5)cc3)CC2)cc1`, the inhibition was 84.2% (active). The value for `N#CC(C#N)=C(Nc1ccc(F)cc1)SCc1cccc(F)c1` was 81.7% (active); that for `CCN(CC)S(=O)(=O)c1cccc(NC(=O)CNc2cccc(S(=O)(=O)N3CCCC3)c2)c1` was 41.7% (inactive). As for `Cc1nc([N+](=O)[O-])c(Sc2nc3ccccc3[nH]2)n1Cc1ccccc1`, the inhibition is 36.1% (inactive). In the case of `COc1ccc(NS(=O)(=O)c2ccc(-c3coc(C)n3)cc2)cc1OC`, the inhibition was 47.8% (inactive). On to `COc1ccc(NC(=O)/C(Cl)=C(/Cl)S(=O)Cc2ccc(C)cc2)cn1` (centres undefined), for which the inhibition is 105% (active). For the compound `COc1ccc(-c2cc(=O)oc3cc(O)ccc23)cc1`, the inhibition was 2.6% (inactive). On to `CCOc1ccc(-c2csc(/C(C#N)=C\c3ccc(O)c([N+](=O)[O-])c3)n2)cc1`, for which the inhibition is 0.4% (inactive). For `COc1cc(C(=O)Nc2cccc(-c3nc4cc(C)ccc4o3)c2)cc(OC)c1OC`, the inhibition was -51.1% (inactive). As to `Cc1ccc(N=c2oc3cc(O)ccc3cc2C(N)=O)cc1`, the inhibition is 72.5% (active). In the case of `O=C(OCn1ncc(Cl)c(Cl)c1=O)c1ccccc1Cl`, the inhibition is 94.2% (active). In the case of `C/C(=N\NC(=O)c1ccc(Cl)cc1)c1ccccn1`, the inhibition is 103% (active). On to `Cc1ccc(-c2nn(-c3ccccc3)cc2NC(=O)CCl)cc1`, for which the inhibition is -28.6% (inactive). Consider `CC(C)Cn1c(N)c(C(=O)COC(=O)CC23CC4CC(CC(C4)C2)C3)c(=O)n(C)c1=O`, for which the inhibition was 26.6% (inactive). Take `O=C(OCn1ncc(Br)c(Br)c1=O)c1ccc(F)cc1`: the inhibition was 86.5% (active).

Turning to `CCn1nc(C)c(NC(=O)/C=C/c2ccc(OC)c(COc3ccc(Br)cc3)c2)c1C`, the inhibition was 38.5% (inactive).

Take `Cc1conc1NC(c1cccs1)c1ccc2cccnc2c1O` (centres undefined): the inhibition is 14.1% (inactive). On to `CCOc1ccc(/C=C2\C(=O)c3ccccc3OC2c2ccccc2)cc1` (centres undefined), for which the inhibition is -5.4% (inactive). The value for `COc1ccc(Nc2oc(COc3ccccc3OC)nc2C#N)cc1` was 77.8% (active); that for `Cc1csc2ncnc(N3CCN(S(=O)(=O)c4cccc(C(F)(F)F)c4)CC3)c12` was 44.4% (inactive).
